Shown are actives, neighbours in structure and some others; about 6.3% of the full set was active somewhere.
tim23-1 inh – growth inhibitors of tim23-1 mutant yeast; S. cerevisiae tim23-1 growth, BacTiter-Glo luminescence, 24 h; inhibition, % at 20 µM; 1.3% of 330,000 active; AID 463212;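 active = growth inhibition of the mutant yeast at or above 50%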;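 also: temperature-sensitive mutant grown at 25 °C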
TIM10 inh – growth inhibitors of TIM10 yeast strain | 1.4% of 330,000 active | S. cerevisiae TIM10 strain growth, BacTiter-Glo luminescence, 24 h | AID 463195 | inhibition, % at 10 µM;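 active = inhibition of 40% or more at the single tested concentration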;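 also: wild-type TIM10 isogenic control strain grown at permissive 25 °C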
Mdm2-MdmX inh – inhibitors of human Mdm2/MdmX interaction; O15151+Q00987; 3% of 330,000 active; SaOS-2 split-luciferase Mdm2/MdmX complementation, luminescence; inhibition, % at 8 µM;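 active = inhibition of at least 50% at 8 µM in the primary screen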
Target sequence (O15151 whole entry, looked up): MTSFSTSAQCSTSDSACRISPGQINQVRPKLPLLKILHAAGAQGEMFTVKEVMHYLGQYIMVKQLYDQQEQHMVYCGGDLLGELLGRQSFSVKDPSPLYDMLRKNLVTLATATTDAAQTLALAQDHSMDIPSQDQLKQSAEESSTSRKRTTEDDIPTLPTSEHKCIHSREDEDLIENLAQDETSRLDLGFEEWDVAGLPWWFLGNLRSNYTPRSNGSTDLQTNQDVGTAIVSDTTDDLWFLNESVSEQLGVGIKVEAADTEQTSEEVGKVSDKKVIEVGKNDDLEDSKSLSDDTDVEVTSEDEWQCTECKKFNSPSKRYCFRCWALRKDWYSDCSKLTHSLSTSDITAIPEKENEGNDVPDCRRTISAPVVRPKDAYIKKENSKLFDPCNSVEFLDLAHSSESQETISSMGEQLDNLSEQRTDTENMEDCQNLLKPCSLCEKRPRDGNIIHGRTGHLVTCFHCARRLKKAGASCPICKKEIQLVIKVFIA
Target sequence (Q00987 whole entry, looked up): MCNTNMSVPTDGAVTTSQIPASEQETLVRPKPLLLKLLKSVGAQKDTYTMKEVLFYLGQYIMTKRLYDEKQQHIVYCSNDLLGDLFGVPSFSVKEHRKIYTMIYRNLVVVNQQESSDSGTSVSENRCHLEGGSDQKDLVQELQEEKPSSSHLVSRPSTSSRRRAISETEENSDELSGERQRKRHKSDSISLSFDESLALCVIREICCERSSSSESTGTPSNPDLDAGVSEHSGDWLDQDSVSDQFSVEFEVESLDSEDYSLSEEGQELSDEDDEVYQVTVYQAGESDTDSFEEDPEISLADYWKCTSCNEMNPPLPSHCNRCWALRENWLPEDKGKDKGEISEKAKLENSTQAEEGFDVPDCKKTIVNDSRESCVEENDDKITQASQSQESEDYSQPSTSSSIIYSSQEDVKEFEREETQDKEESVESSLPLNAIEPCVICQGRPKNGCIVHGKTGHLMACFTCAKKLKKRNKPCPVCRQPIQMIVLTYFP
MPTP block – permeability transition pore inhibition | isolated mouse mitochondria, Ca2+ swelling absorbance, 30 min | inhibition, % at 10 µM | 1.4% of 360,000 active | AID 602449;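 active = inhibition of 50% or more, scaled per plate between neutral and stimulator controls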
tim10-1 inh – inhibits growth of tim10-1 mutant yeast. AID 463190. inhibition, % at 20 µM. 2.2% of 330,000 active. S. cerevisiae tim10-1 ts strain growth, BacTiter-Glo, 24 h;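 active = inhibition of at least 40%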;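 also: mutant grown at 25 °C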
Rh123 counter – Rhodamine 123 counter-screen of mitochondrial pore hits; shares compounds with MPTP block; isolated mitochondria, membrane potential, Rhodamine 123 fluorescence; inhibition, % at 10 µM; 78% of 5,000 active; AID 624504; in the data active = inhibition above about 22%
MPTP swell DR – MPTP inhibition, dose response swelling confirmation; shares compounds with MPTP block; isolated mitochondria swelling, absorbance; IC50, µM; 58% of 780 active; AID 651561; in the data active = IC50 below about 20 µM
MPTP counter DR – MPTP inhibitor counter-screen activity, dose response. IC50, µM. shares compounds with MPTP block. isolated mitochondria counterscreen, fluorescence read-out. 49% of 780 active; in the data active = IC50 below about 80 µM
Numbers stand for hits; . = inactive; / = not tested or not shown.

SMILES	tim23-1 inh	TIM10 inh	Mdm2-MdmX inh	MPTP block	tim10-1 inh	Rh123 counter	others
C[C@H]1CN([C@@H](C)CO)C(=O)c2cc(Br)cnc2O[C@@H]1CN(C)C(=O)c1ccncc1	/	/	/	.	/	/
O=C(N/N=C/c1cc(Cl)ccc1O)c1ccc(Br)cc1	/	/	/	92	/	64
Cc1ccccc1-c1nc2cc(N)ccc2o1	.	.	.	.	.	/
CCOc1ccc(NC(=S)Nc2ccc(C)c([N+](=O)[O-])c2)cc1	.	.	.	86	.	90
c1ccc(Sc2cccc3ccccc23)c(CNC2=NCCN2)c1	.	.	.	101	.	29
Cn1cc(/C=C(\C#N)C(=O)Nc2ncc(Cc3cccc(Cl)c3)s2)c2ccccc21	.	.	.	/	.	/
O=S(=O)(c1ccc(NC(=S)NCCc2ccccc2)cc1)N1CCOCC1	.	.	.	67	.	85
CC(C)C(=O)N1CCCC1(C)C(=O)Nc1ccc2c(c1)OCO2 (configuration not stated)	/	/	/	.	/	/
O=C(COc1ccccc1Cl)N1CCN(c2ccc([N+](=O)[O-])c(N3CCCCC3)c2)CC1	.	.	.	.	.	/
N#Cc1c(NC(=S)NC(=O)c2ccccc2)sc2c1CCC2	.	.	.	58	.	37
Clc1ccc(NC2(c3nnnn3C3CCCCC3)CCCCC2)cc1	.	.	.	91	.	91
CCCNS(=O)(=O)c1ccc(Oc2ncc(C(F)(F)F)cc2Cl)cc1	.	.	.	.	.	/
CCOC(=O)c1cnc(SCC(=O)Nc2cc(OC)cc(OC)c2)nc1N	.	.	.	87	.	49
O=C(CCS(=O)(=O)Cc1ccccc1F)N1CCc2ccccc2C1	.	.	.	.	.	/
CN1CCN(CCCCC(=O)c2ccccc2)CC1	.	.	.	.	.	/
COc1cc(CNCc2c[nH]c3ccccc23)cc(OC)c1	.	.	.	60	.	.	MPTP swell DR=6.3;MPTP counter DR=53
Cc1ccc(S(=O)(=O)N(C)C)cc1NC(=S)NC(C)CCCC(C)C (configuration not stated)	.	.	.	96	.	92
COc1cccc(/C=N\NC(C)=O)c1OC/C=C/c1ccccc1	.	.	.	.	.	/
Cc1cc(C)n(-c2ncnc3sc4c(c23)CC(C)CC4)n1 (configuration not stated)	.	.	.	.	.	/
N#CC(=C1C=C(Br)C(=NO)C=C1Cl)c1cccc2ccccc12	/	/	/	76	/	57
Cc1ccccc1CN1CCN(CC(=O)NCCCN2CCN(c3ccc(F)cc3)CC2)C1=O	.	.	.	56	.	.
N#Cc1ccc(OCc2cccc(S(=O)(=O)N3CCOCC3)c2)cc1	.	.	.	.	.	/
CC(Sc1nc2ncc(Cl)cc2[nH]1)C(=O)Nc1ccccc1[N+](=O)[O-] (configuration not stated)	/	/	/	.	/	/
O=C(Oc1c(Br)cc([N+](=O)[O-])cc1Br)c1cccnc1	.	.	.	72	.	96
CCn1cc(CN2CCCC(C(=O)c3ccc(-c4ccccc4)cc3)C2)cn1 (configuration not stated)	.	.	.	58	.	.	MPTP swell DR=19;MPTP counter DR=26
SMILES	tim23-1 inh	TIM10 inh	Mdm2-MdmX inh	MPTP block	tim10-1 inh	Rh123 counter	others
COC(=O)c1cnc(NC(=O)C2(C)CCN2C(=O)C(C)C)s1 (configuration not stated)	/	/	/	.	/	/
Cc1ccc(NC(=O)C2CCN(S(=O)(=O)c3ccc4c(c3)NC(=O)C(C)S4)CC2)cc1C (configuration not stated)	.	.	.	98	.	89
COC(=O)c1cc(NC(=O)c2cc(-c3ccc(C(F)(F)F)cc3)oc2C(F)(F)F)ccc1N1CCOCC1	.	.	.	88	.	69
Cc1ccc(S(=O)(=O)N2C[C@H]3N(C(=O)OC(C)C)N(C(=O)OC(C)C)C[C@H](OC(=O)NCc4ccco4)[C@@]3(O)C2)cc1	/	/	/	.	/	/
Nc1ccc2nc(SCC(=O)Nc3ccc(N4CCOCC4)c(Cl)c3)sc2c1	.	.	.	58	.	.	MPTP swell DR=18;MPTP counter DR=28
CCCOc1ccccc1C1NC(=O)NC(C)=C1C(=O)OCCOC (configuration not stated)	.	.	.	.	.	/
CC1CCCC(NC(=O)c2ccncc2)C1C (configuration not stated)	.	.	.	.	.	/
CSc1ncnc2c1ncn2CCCNCCCc1ccccc1	/	/	/	.	/	/
COc1ccc(-c2ccc(CN3C(C(C)C)C(=O)N(Cc4cn(CC5CCCCC5)nn4)CCS3(=O)=O)cc2)cc1OC (configuration not stated)	/	/	/	.	/	/
COc1cc(F)ccc1-c1csc(C(O)c2ccccc2)n1 (configuration not stated)	/	/	/	.	/	/
CCCC1=NN2C(=N)/C(=C\c3cc(C)n(-c4cccc(C)c4)c3C)C(=O)N=C2S1	.	.	.	52	.	.	MPTP swell DR=.;MPTP counter DR=.
CC1Sc2ccc(S(=O)(=O)N3CCC(C(=O)Nc4cccc(Cl)c4)CC3)cc2NC1=O (configuration not stated)	.	.	.	78	.	85
Cc1snc(S(=O)(=O)/C(C#N)=N/Nc2ccc(C(F)(F)F)cc2)c1C#N	.	.	.	90	.	103
CC(C)C[C@H]1CN([C@@H](Cc2ccccc2)CN2CCC[C@@H]2CN2C(=O)C(=O)NC[C@@H]2Cc2ccccc2)C(=O)C(=O)N1CC1CCCCC1	/	/	/	.	/	/
CCOC(=O)c1cc2c(c(-c3cccc(C#Cc4ccc(OC)c(OC)c4)c3)n1)[C@@H](CCO)N(S(=O)C(C)(C)C)C2 (some centres not stated)	/	/	/	.	/	/
NC[C@@H]1O[C@H](C23CC4CC(CC(C4)C2)C3)Cc2c1ccc(O)c2O	.	.	.	94	.	.
CC(C)(C(=O)N1CCC1(C)C(=O)NS(=O)(=O)c1ccc(C#N)cc1)c1ccccc1 (configuration not stated)	/	/	/	.	/	/
CC1=C(c2ccccc2)C(O)(c2ccccc2)C(C)C1=O (configuration not stated)	/	/	/	.	/	/
CCCCNS(=O)(=O)c1ccc(S(=O)(=O)NCc2ccncc2)cc1	.	.	.	80	.	70
CC(Oc1ccc(Cl)cc1Cl)C(=O)Nc1ccc2oc(-c3ccncc3)nc2c1 (configuration not stated)	.	.	.	74	.	83
Cc1cc(C(=O)CSc2nc3ccccc3[nH]2)c(C)n1CC1CCCO1 (configuration not stated)	.	.	.	71	.	85
Cn1c(=O)c2[nH]c(Cc3cccc(O)c3)nc2n(C)c1=O	/	/	/	.	/	/
C[C@@]12C(=O)N(c3ccc(F)cc3)C(=O)N1[C@@H]1c3ccccc3OC[C@@H]1[C@H]2c1ccccc1	.	.	.	.	.	/
Cc1ccc(NC(=O)CSc2nn(-c3ccccc3)c(=S)s2)cc1S(=O)(=O)N(C)C	.	.	.	98	.	76
CN(C)CCNC(=S)Nc1ccccc1Cl	.	.	.	.	.	/
Cc1ccccc1COC(=O)c1cc([N+](=O)[O-])ccc1N1CCOCC1	.	.	.	.	.	/
O=C(NCc1nnnn1-c1ccc(F)cc1)c1cc2ccccc2o1	/	/	/	.	/	/
C=CCn1c(NC(=O)c2ccccc2Cl)c(C#N)c2nc3ccccc3nc21	.	.	.	74	.	79
COCCOc1ccc(C(F)(F)F)cc1NC(=O)c1ccc(C)cc1	.	.	.	58	.	.	MPTP swell DR=15;MPTP counter DR=.
O=C(Nc1cccc(Cl)c1)C1=Cc2cc(Cl)ccc2OC1	.	.	.	95	.	110
